Assay outcomes as filed in PubChem.
Tat export inh – E. coli Tat export inhibitors, primary screen, MC4100, TorA-mCherry reporter, fluorescence, single point | 340,000 compounds, 0.036% hits | inhibition, % at 10 µM;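 active means mean replicate inhibition at least 50% and at least half of replicates individually reaching 50%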;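 further: exported cargo escapes ClpAP degradation while cytoplasmic cargo is degraded and loses fluorescence; 0% = median of neutral control wells and 100% = median of NaSCN control wells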
Calb FLC – C. albicans growth inhibition with fluconazole, primary screen, CaCi-2 strain, Alamar Blue fluorescence. C. albicans CaCi-2 (fluconazole-resistant clinical isolate) + fluconazole, 48 h. growth inhibition, % (concentration not given with the values). 300,000 compounds, 0.57% hits;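 active means growth inhibition above about 58% in most replicates, limit read from the data, passing the limit was not always enough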;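 further: all wells also contain fluconazole at 8 µg/ml as a sub-toxic cotreatment; 0% = median of DMSO wells and 100% = median of geldanamycin control wells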
E coli growth-1 – E. coli growth inhibition, primary screen, OD600; Escherichia coli growth, 23 h; active compounds read low; OD600 absorbance (test concentration not listed); 330,000 compounds, 0.21% hits;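 active means OD600 absorbance below the run mean of sample wells minus 3.6 SD, in any replicate, cut at about 0.56 in these data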
E coli growth-2 – E. coli V3065 growth inhibition, primary screen, counter-screen for AddAB inhibitor project, absorbance, OD600; 330,000 compounds, 0.27% hits; inhibition, % at 11.9 µM; 18 h; AID 449728, 2010;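 active means inhibition above the campaign's mean inhibition across all tested compounds plus 3 SD, cut at about 9.9% in these data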;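 further: uninfected addAB+ strain grown without phage in ampicillin broth; 0% = DMSO wells and 100% = ciprofloxacin 0.95 µg/ml wells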
AddAB inh – growth inhibition of E. coli expressing H. pylori AddAB, primary screen, AddAB inhibitor project, absorbance | AID 435030, 2010 | inhibition, % at 11.9 µM | 330,000 compounds, 0.29% hits; in the data active means inhibition above about 12%;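 further: 0% = vehicle wells of infected cells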
phage Ecoli inh – growth loss of phage-infected E. coli, primary screen, RecBCD inhibitor project, absorbance, with phage, HTS. 360,000 compounds, 0.26% hits. inhibition, % at 11.9 µM. AID 651602, 2012; in the data active means inhibition above about 11%
The depositor's hits bear a star; nt = no result shown. Hits are enriched below; roughly 0.9% of the tested compounds scored in any of these assays.

SMILES | Tat export inh | Calb FLC | E coli growth-1 | E coli growth-2 | AddAB inh | phage Ecoli inh
NC(N)=NN=Cc1ccc(OCc2ccccc2Cl)cc1 | nt | nt | 0.044* | nt | nt | nt
Cn1c(=O)c(C(=O)NCCCc2ccccc2)c(O)c2ccccc21 | 1 | 2 | 0.67 | nt | nt | 6
Cc1ccc(S(=O)(=O)N(C)c2ccc(OCC(=O)Nc3nnc(C4CC4)s3)cc2)cc1 | 5 | 63* | 0.72 | nt | nt | 1
CC[n+]1c(/C=C2\Sc3ccccc3N2C)ccc2cccc(C)c21 | 11 | 102* | 0.33* | nt | nt | 2
CC1CN(C(=S)Nc2cccc([N+](=O)[O-])c2)CC(C)O1 (stereo not drawn) | -4 | 121* | 0.72 | nt | nt | -1
O=C(Nc1ccc2c(c1)OCO2)OC1CC2CCC(=O)N3CCC(C1)C23 (stereo not drawn) | nt | nt | 0.67 | nt | nt | nt
COc1ccc(OC)c2[nH]c(C(=O)N/N=C/c3ccccc3O)cc12 | -2 | 90* | nt | 1 | 6 | 3
Cc1cccnc1Nc1nc(-c2ccccc2)cs1 | 4 | -45 | 0.64 | 1 | -1 | 2
O=C(c1ccc(Cl)cc1)N1CCN(c2ccnc3cc(Cl)ccc23)CC1 | 2 | 99* | 0.68 | nt | nt | -2
Cc1ccc(Cn2cccc2C=NNC(=S)Nc2ccc(C)cc2)cc1 | nt | nt | 0.72 | nt | nt | nt
COc1ccc2c(c1)-c1nc(N=Cc3ccccc3O)sc1CC2 | nt | nt | 0.65 | nt | nt | nt
CC1CCCN(S(=O)(=O)c2ccc(NC(=O)c3cccc(-n4cnnn4)c3)cc2)C1 (stereo not drawn) | 12 | 1 | 0.69 | 0 | 3 | 2
CN(C)CCOc1ccc(-c2c(-c3ccsc3)sc3ccccc23)cc1 | 9 | nt | nt | -2 | -1 | 2
CC(=O)C1CCC2C3CCC4=CC(=O)CC[C@]4(C)C3CC[C@]12C (stereo partly drawn) | nt | nt | 0.63 | nt | nt | nt
C=CCC(CC(=O)N(CCO)Cc1ccccc1)C(=O)NC(COC(=O)C(CC=C)Cc1ccc(F)cc1)Cc1ccccc1 (stereo not drawn) | nt | nt | 0.71 | nt | nt | nt
CCNC(=S)NNC(=O)c1cc(-c2ccccc2C)nc2ccccc12 | -6 | 99* | 0.72 | -1 | 2 | nt
COc1cccc(NC(=O)c2ccc3nc(C)sc3c2)c1 | -2 | 99* | 0.67 | -2 | 5 | 4
O=C(NNC(=S)NC(=O)c1ccco1)c1ccc(NC(=O)c2ccccc2)cc1 | -8 | -13 | 0.57 | 3 | 1 | 0
O=[N+]([O-])c1ccc(/C=N/N=C/c2ccc([N+](=O)[O-])o2)o1 | -2 | nt | nt | nt | nt | 8
Cc1ccc2ccccc2[n+]1CCCS(=O)(=O)[O-] | 2 | 5 | 0.7 | -1 | 3 | 3
CCCCC(Nc1ncnc2ccccc12)C(=O)O (stereo not drawn) | 4 | -9 | 0.7 | 1 | 2 | 4
COc1ccc(C)cc1Nc1n[n+](-c2ccccc2)c(-c2c(Cl)cccc2Cl)s1 | nt | 5 | nt | 2 | 5 | 5
CCCCCCCOC(=O)C[N+](C)(C)CCOC1CC2CCC1(C)C2(C)C (stereo not drawn) | 22 | 107* | 0.32* | nt | nt | 5
COc1ccc(/C=C/C(=O)C2CC2)cc1COc1c(C)cccc1C | 5 | 97* | 0.68 | 0 | -1 | 3
O=C(CNC(=O)c1ccccc1O)NN=Cc1cc(Br)ccc1OC(=O)C=Cc1ccco1 | nt | nt | 0.76 | nt | nt | nt
SMILES | Tat export inh | Calb FLC | E coli growth-1 | E coli growth-2 | AddAB inh | phage Ecoli inh
CC1=NN(C(N)=S)C(=O)C1N=Nc1cccc(Cl)c1C (stereo not drawn) | -13 | 12 | 0.63 | 6 | 11 | 3
Cc1ccc(C(=O)OCn2ncc(Cl)c(Cl)c2=O)cc1 | -5 | 114* | 0.69 | 0 | 1 | -1
Cc1ccc(-n2c(O)c(C=Nc3ccccc3-c3n[nH]c(=S)[nH]c3=O)c3ccccc3c2=O)c(C)c1 | -8 | 0 | 0.66 | -2 | 2 | 3
Cc1c(CCOC(=O)C23CC4CC(CC(C)(C4)C2)C3)sc[n+]1Cc1ccccc1 | 9 | 101* | 0.6 | 0 | 3 | 1
O=C(NC(=S)Nn1cnc2c(cnn2-c2ccccc2)c1=O)c1ccc(Oc2ccccc2)cc1 | -4 | -10 | 0.7 | -1 | 4 | 1
COc1ccc(C2=CSC(N=Cc3ccc(F)cc3)=NN2)cc1 | nt | nt | 0.72 | nt | nt | nt
Brc1cccc(CSc2nnc(-c3ccncc3)o2)c1 | 7 | 81* | 0.7 | 0 | 1 | 2
Cc1ccccc1C=c1sc(=CC(=O)C(C)(C)C)[nH]c1=O | nt | nt | 0.78 | nt | nt | nt
COc1ccc(/C=C/C(=O)O)cc1COc1cccc(C)c1 | -4 | 1 | 0.67 | 2 | 6 | 3
CCn1c(CN2CCCCCC2=O)nnc1SCc1cnc(-c2ccccc2)s1 | -3 | 78* | 0.71 | -1 | 0 | 1
CC1Oc2ccccc2C=C1C=NNC(=O)c1ccncc1 (stereo not drawn) | nt | nt | 0.7 | nt | nt | nt
CC(=NNC(=O)Cc1cccn1C)c1cccs1 | nt | nt | 0.68 | nt | nt | nt
COc1ccc(C2C(C#N)=C(N)Oc3c2ccc2cccnc32)cc1OC (stereo not drawn) | 4 | 93* | 0.7 | -2 | 0 | 3
CCOc1ccccc1N1CCN(CC(O)COC2CCCc3ccccc32)CC1 (stereo not drawn) | 4 | 83* | 0.65 | -1 | 0 | 1
CC(Sc1ccccc1)C(=O)NN=Cc1ccccc1 (stereo not drawn) | nt | nt | 0.63 | nt | nt | nt
CCCCc1c(O)nc(SCC(=O)Nc2cccc3ccccc23)n(-c2ccccc2OC)c1=O | 0 | 83* | 0.7 | 0 | 3 | 0
CN1CC[C@]23c4ccccc4NC1[C@]21CCN(C)C3Nc2ccccc21 | nt | nt | 0.63 | nt | nt | nt
COCCSc1nnc(NC(=O)CCS(=O)(=O)c2ccccc2)s1 | 3 | 88* | 0.67 | -2 | 2 | 1
O=C(Nc1ccc(Cl)cc1)Nc1ccc(S(=O)(=O)Nc2ncccn2)cc1 | 10 | 3 | 0.59 | 2 | 0 | 6
O=C(c1ccccc1)c1c[nH]c(C(=O)NNc2ccccc2)c1 | -5 | 99* | 0.69 | 1 | -1 | 2
Brc1ccc(-c2cn3nc4c(nc3n2)CCCC4)cc1 | 3 | -2 | 0.76 | -1 | 3 | -1
Cc1ccc(C2=CSC3=NNC4(CCCCC4)NN23)cc1 | 2 | 111* | 0.65 | 1 | 2 | 4
Oc1ccc(N=Nc2ccccc2C(F)(F)F)c2cccnc12 | 3 | 98* | 0.66 | -1 | -2 | 3
COc1ccc(C2C3C(=O)N(C(C)(C)C)C(=O)C3[C@]3(Cc4ccc(Cl)cc4)C(=O)N(c4ccc(OC)cc4)C(=O)N23)cc1 (stereo partly drawn) | nt | nt | 0.72 | nt | nt | nt
NC(=O)NN=Cc1ccc([N+](=O)[O-])o1 | nt | nt | 0.064* | nt | nt | nt
SMILES | Tat export inh | Calb FLC | E coli growth-1 | E coli growth-2 | AddAB inh | phage Ecoli inh
O=C1CCCN1CCCN=c1c([N+](=O)[O-])nn(-c2ccc(Cl)cc2)n1O | 1 | 85* | 0.62 | nt | nt | 2
CC(=O)c1cc(Cl)ccc1OCC(=O)NC1CCCC1 | 2 | nt | 0.68 | nt | nt | 5
CC(C)C[C@@H]1CN=C(N)N1C[C@@H]1CCCN1C[C@@H](C(C)C)N1C[C@@H](Cc2ccccc2)N(CCCC2CCCC2)C1=N | 10 | nt | 0.46* | 1 | 2 | 1
Cc1cc(C)nc(SCC(=O)NN=Cc2cc(C)n(-c3ccccc3C)c2C)n1 | nt | nt | 0.72 | nt | nt | nt
Cc1ccccc1S(=O)(=O)N1CC(C(=O)O)=CCC1c1ccc(Cl)cc1 (stereo not drawn) | nt | nt | 0.67 | nt | nt | nt
COc1ccccc1N=Nc1ccc(O)c2ncccc12 | -10 | 97* | 0.71 | 8 | 5 | 9
CCN(Cc1ccccc1)c1ccc(C=NNC(=O)c2cccc(S(=O)(=O)N3CCOCC3)c2)cc1 | nt | nt | 0.72 | nt | nt | nt
CCN(CC)c1ccc(C=NNC(=O)c2cccc(S(=O)(=O)N3CCOCC3)c2)c(O)c1 | nt | nt | 0.64 | nt | nt | nt
COC(C(=O)NN=Cc1ccc(OCC(=O)N2CCOCC2)cc1)c1ccccc1 (stereo not drawn) | nt | nt | 0.71 | nt | nt | nt
